Here are results for four compounds from PubChem BioAssay.

A number with no mark means an inactive call. How the calls were made is not given here.

The assay deals with Aerobactin synthetase IucA (Klebsiella pneumoniae hvKP1). Kind of assay: Biochemical IucA enzyme inhibition primary screen of the Spectrum library (AID 1346200).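 Further: 100% = wells without compound and 0% = wells lacking enzyme.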 The conditions noted are these: malachite green pyrophosphate, A620, at 8 µM, hits give low values.
Consider `C[N+]1(C)CCCC(OC(=O)C(O)(c2ccccc2)c2ccccc2)C1` (centres undefined), for which the activity remaining is 111%.
On to `CC(=O)OCC(=O)[C@@]1(O)CCC2C3CCC4=CC(=O)CC[C@]4(C)[C@@]3(F)[C@@H](O)C[C@@]21C` (some centres undefined), for which the activity remaining is 91.4%.
Then `OC(CCN1CCCCC1)(c1ccccc1)c1ccccc1`, with 95.4%; and `COC(=O)c1c(C)c2c(c(C)c1O)OC(=O)c1c(C)c(Cl)c(O)c(Cl)c1O2`, with 111%.
